Laboratory results from PubChem BioAssay (NCATS).
Results filed as inconclusive are left out. Active and inactive are the calls of the source. Calls come from the whole dose curve; as a rule, active = well fitted curve in the direction sought with a large enough effect; inconclusive = small, poorly fitted or top-dose-only effect, or another doubt; inactive = no such curve, though single readings can be large; an effect the other way counts as inactive or inconclusive.

Columns and labels:
[1] = tested on: C33A; assay: Primary qHTS to identify gynecologic anti-cancer compounds using libraries of approved drugs and bioactive compounds (AID 1345084); settings: Gynecologic cancer cell panel viability, ATPlite luminescence, 48 h; series mostly up to 57.5 µM; note: nearly all actives have a fitted effect of over 55% in size
How it was run: (§1)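 Cytotoxicity screen measuring ATP content by luciferase luminescence. Each compound is applied at five concentrations for 48 h at 37 C with 5% CO2.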

[2] = tested on: CAOV3; assay: as above; settings: Gynecologic cancer cell panel viability, ATPlite luminescence, 48 h; series mostly up to 57.5 µM
How it was run: as §1

[3] = tested on: CASKI; assay: as above; settings: Gynecologic cancer cell panel viability, ATPlite luminescence, 48 h; series mostly up to 57.5 µM
How it was run: as §1

[4] = tested on: Es-2; assay: as above; settings: Gynecologic cancer cell panel viability, ATPlite luminescence, 48 h; series mostly up to 57.5 µM
How it was run: as §1

[5] = tested on: HeLa; assay: as above; settings: Gynecologic cancer cell panel viability, ATPlite luminescence, 48 h; series mostly up to 57.5 µM
How it was run: as §1

[6] = tested on: Hek293T; assay: as above; settings: Gynecologic cancer cell panel viability, ATPlite luminescence, 48 h, control line for the selectivity index; series mostly up to 57.5 µM
How it was run: as §1

[7] = tested on: JEG-3; assay: as above; settings: Gynecologic cancer cell panel viability, ATPlite luminescence, 48 h; series mostly up to 57.5 µM
How it was run: as §1

[8] = tested on: OV90; assay: as above; settings: Gynecologic cancer cell panel viability, ATPlite luminescence, 48 h; series mostly up to 57.5 µM
How it was run: as §1

[9] = tested on: PA-1; assay: as above; settings: Gynecologic cancer cell panel viability, ATPlite luminescence, 48 h; series mostly up to 57.5 µM
How it was run: as §1

[10] = tested on: Tov112D; assay: as above; settings: Gynecologic cancer cell panel viability, ATPlite luminescence, 48 h; series mostly up to 57.5 µM
How it was run: as §1

[11] = tested on: Tov-21-G; assay: as above; settings: Gynecologic cancer cell panel viability, ATPlite luminescence, 48 h; series mostly up to 57.5 µM
How it was run: as §1

[12] = tested on: SKOV3; assay: as above; settings: Gynecologic cancer cell panel viability, ATPlite luminescence, 48 h; series mostly up to 57.5 µM
How it was run: as §1

[13] = qHTS assay to identify inhibitors of the type 1 interferon - major histocompatibility complex class I in skeletal muscle: Counter screen cell viability and HiBit confirmation (AID 1347412); settings: iHSKM muscle cells + IFN-b, HiBiT or CellTiter-Glo, 24 h, at 45.9 µM (top of the series); note: nearly all actives have a fitted effect of over 60% in size
How it was run: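 Myoblasts (C25cl48, HLA-B HiBiT) seeded in medium without dexamethasone, IFN-b 4 ng/ml added except unstimulated columns; 1 hr later compounds pinned (12-pt 1:3, top 46 uM final). Incubated 24 hrs, lysed 10 min, luminescence measured.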
% is set by controls: 0 for no effect and ±100 for the full control effect.

COc1ccc(CCCN2CCC(COC(c3ccccc3)c3ccccc3)CC2)cc1
inactive: Potency [1] | Potency [2] | Potency [3] | Potency [4] | Potency [5] | Potency [6] | Potency [7] | Potency [8] | Potency [9] | Potency [10]

COc1cc2nc(C3CC3)nc(N3CCN(c4ccccc4OC)CC3)c2cc1OC
inactive: Potency [1] | Potency [2] | Potency [3] | Potency [4] | Potency [5] | Potency [6] | Potency [7] | Potency [8] | Potency [9] | Potency [11] | Potency [10]

COc1ccc(-c2c(C)nn3c(NCCN4CCOCC4)cc(C)nc23)cc1OC
inactive: Potency [1] | Potency [2] | Potency [3] | Potency [4] | Potency [5] | Potency [6] | Potency [7] | Potency [8] | Potency [9] | Potency [11] | Potency [10]

CC(=O)C=C=C1C(C)(C)CC(O)CC1(C)O[C@@H]1O[C@H](CO[C@H]2OC[C@](O)(CO)[C@H]2O)[C@@H](O)[C@H](O)[C@H]1O (stereo partly drawn)
inactive: Potency [1] | Potency [2] | Potency [3] | Potency [4] | Potency [5] | Potency [6] | Potency [7] | Potency [8] | Potency [9] | Potency [11] | Potency [10]

NC(=O)c1nc(Nc2ccccc2)sc1NC(=O)C1CCCCC1
inactive: Potency [1] | Potency [2] | Potency [3] | Potency [4] | Potency [5] | Potency [6] | Potency [7] | Potency [8] | Potency [9] | Potency [11] | Potency [10]

O=C(Nc1ccc(Cl)cc1)C1CCCN(C(=O)c2cccc(-c3ccco3)c2)C1 (stereo not drawn)
inactive: Potency [1] | Potency [2] | Potency [3] | Potency [4] | Potency [5] | Potency [6] | Potency [7] | Potency [8] | Potency [9] | Potency [11] | Potency [10]

NC(N)=N/N=C/c1ccccc1Cl
inactive: Potency [1] | Potency [2] | Potency [3] | Potency [4] | Potency [5] | Potency [6] | Potency [7] | Potency [8] | Potency [9] | Potency [11] | Potency [10]

C[C@@H](c1ccc2nccn2c1)n1nnc2ncc(-c3cnn(C)c3)nc21
inactive: Potency [1] | Potency [2] | Potency [3] | Potency [4] | Potency [5] | Potency [6] | Potency [7] | Potency [8] | Potency [9] | Potency [11] | Potency [10]

C[C@H](Nc1cc2c(-c3ccc4c(c3)OCO4)noc2cn1)c1ccccc1
inactive: Potency [1] | Potency [2] | Potency [3] | Potency [4] | Potency [5] | Potency [6] | Potency [7] | Potency [8] | Potency [9] | Potency [11] | Potency [10]

CCOc1cn(-c2ccc(F)cc2C)nc1C(=O)Nc1ccc(Oc2ccnc3cc(OC)c(OC)cc23)c(F)c1
inactive: Potency [1] | Potency [2] | Potency [3] | Potency [4] | Potency [5] | Potency [6] | Potency [7] | Potency [8] | Potency [9] | Potency [11] | Potency [10]

Cc1cccc(CC(=O)N2CCc3c2ccc(-c2cn(C)c4ncnc(N)c24)c3F)n1
inactive: Potency [1] | Potency [2] | Potency [3] | Potency [4] | Potency [5] | Potency [6] | Potency [7] | Potency [8] | Potency [9] | Potency [11] | Potency [10]

S=C(c1ccc(-c2ccc(Cl)c(Cl)c2)o1)N1CCCCC1
inactive: Potency [1] | Potency [2] | Potency [3] | Potency [4] | Potency [5] | Potency [6] | Potency [7] | Potency [8] | Potency [9] | Potency [11] | Potency [10]

COc1ccccc1C(=O)Nc1cc2c(cc1N1CCCC1)n(C)c(=O)n2C
inactive: Potency [1] | Potency [2] | Potency [3] | Potency [4] | Potency [5] | Potency [6] | Potency [7] | Potency [8] | Potency [9] | Potency [11] | Potency [10]

CC(C)=C[C@@H]1[C@H](CO[C@@H]2O[C@H](CO)[C@@H](O)[C@H](O)[C@H]2O)C1(C)C
inactive: Potency [1] | Potency [2] | Potency [3] | Potency [4] | Potency [5] | Potency [6] | Potency [7] | Potency [8] | Potency [9] | Potency [11] | Potency [10]

O=C(NCc1cccs1)c1cc2nc(-c3ccco3)cc(C(F)(F)Cl)n2n1
inactive: Potency [1] | Potency [2] | Potency [3] | Potency [4] | Potency [5] | Potency [6] | Potency [7] | Potency [8] | Potency [12] | Potency [11] | Potency [10]

C[C@@H]1CC[C@@]23CC[C@]4(C)[C@@](C=CC5[C@@]6(C)CC[C@H](O)C(C)(C)C6CC[C@]54C)(OC2=O)C3[C@H]1C (stereo partly drawn)
inactive: Potency [1] | Potency [2] | Potency [3] | Potency [4] | Potency [5] | Potency [6] | Potency [7] | Potency [8] | Potency [9] | Potency [11] | Potency [10]

C/C(=C\CCC(C)C1=CCC2(C)OC3=C(CC12)C(=O)C(O)CC3)CO (stereo not drawn)
inactive: Potency [1] | Potency [2] | Potency [3] | Potency [4] | Potency [5] | Potency [6] | Potency [7] | Potency [8] | Potency [9] | Potency [11] | Potency [10]

CC(C)(C)[C@H](NC(=O)c1ccc(N)c(Cl)c1)C(=O)N1CCC[C@H]1C(=O)N[C@H](C#N)CC(=O)O
inactive: Potency [1] | Potency [2] | Potency [3] | Potency [4] | Potency [5] | Potency [6] | Potency [7] | Potency [8] | Potency [9] | Potency [11] | Potency [10]

Cc1cc(OCCCS(C)(=O)=O)cc(C)c1-c1cccc(COc2ccc3c(c2)OCC3CC(=O)O)c1 (stereo not drawn)
inactive: Potency [1] | Potency [2] | Potency [3] | Potency [4] | Potency [5] | Potency [6] | Potency [7] | Potency [8] | Potency [12] | Potency [11] | Potency [10]

C[C@H]1CC[C@@]2(OC1)O[C@H]1CC3[C@@H]4CC[C@@H]5C[C@@H](O[C@@H]6O[C@H](CO)[C@@H](O[C@@H]7O[C@@H](C)[C@H](O)[C@@H](O)[C@H]7O)[C@H](O)[C@H]6O[C@@H]6O[C@H](CO)[C@@H](O)[C@H](O)[C@H]6O)CC[C@]5(C)C4CC[C@]3(C)[C@H]1[C@@H]2C (stereo partly drawn)
inactive: activity change, negative = cytotoxicity [1] -15.7% [at 11.6 µM] | activity change, negative = cytotoxicity [2] -14.9% [at 11.6 µM] | activity change, negative = cytotoxicity [3] 2.17% [at 11.6 µM] | activity change, negative = cytotoxicity [4] 0.261% [at 11.6 µM] | activity change, negative = cytotoxicity [5] 24.8% [at 11.6 µM] | activity change, negative = cytotoxicity [6] -22.5% [at 11.6 µM] | activity change, negative = cytotoxicity [7] 3.99% [at 11.6 µM] | activity change, negative = cytotoxicity [8] -17.7% [at 11.6 µM] | activity change, negative = cytotoxicity [12] -15.8% [at 11.6 µM] | activity change, negative = cytotoxicity [11] -2.16% [at 11.6 µM] | activity change, negative = cytotoxicity [10] -1.68% [at 11.6 µM]

CNC(=O)c1cc(Oc2ccc(NC(=O)c3cccc(C(F)(F)F)c3)cc2)ccn1
inactive: Potency [1] | Potency [2] | Potency [3] | Potency [4] | Potency [5] | Potency [6] | Potency [7] | Potency [8] | Potency [11] | Potency [10]

OC(c1ccc(-c2ccc(CN3CCN(Cc4ccncc4)CC3)cc2)c(F)c1)(C(F)(F)F)C(F)(F)F
inactive: Potency [1] | Potency [2] | Potency [3] | Potency [4] | Potency [5] | Potency [6] | Potency [7] | Potency [8] | Potency [12] | Potency [11] | Potency [10] | activity change, negative = inhibition ([13]; HiBiT) -18.6% | activity change, negative = inhibition ([13]; Viability) -8.6%

CCNc1nc(Nc2cc(F)c(C(=O)N3CCOCC3)cc2OC)ncc1C(F)(F)F
inactive: Potency [1] | Potency [2] | Potency [3] | Potency [4] | Potency [5] | Potency [6] | Potency [7] | Potency [8] | Potency [12] | Potency [10]

CNc1nc(Nc2ccc(C(=O)N3CCOCC3)cc2OC)nc2[nH]cc(Cl)c12
inactive: Potency [1] | Potency [2] | Potency [3] | Potency [4] | Potency [5] | Potency [6] | Potency [7] | Potency [8] | Potency [12] | Potency [11] | Potency [10]

CC(=O)c1c(C)cc2cccc(O)c2c1O[C@@H]1O[C@H](CO)[C@@H](O)[C@H](O)[C@H]1O
inactive: Potency [1] | Potency [2] | Potency [3] | Potency [4] | Potency [5] | Potency [6] | Potency [7] | Potency [8] | Potency [12] | Potency [10]
